Assay outcomes (PubChem)
Most compounds without a hit are left out; they make up all but 3.1% or so of the library.
INS-1E GSIS act: primary screen for activators of insulin secretion dependent on glucose, INS-1E cells, GLuc reporter luminescence. INS-1E GLuc reporter insulin secretion, 2-3 h. activation, % at 16.6 µM. actives 0.61% (n = 370,000). AID 743287;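 active = lowest replicate activation of at least 40%, so every replicate reaches that level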
DENV2 CPE: protects cells from dengue virus 2 cytopathic effect; DENV2-infected cells, cytopathic effect rescue, plate reader; CPE inhibition, % at 9.99 µM; actives 1.7% (n = 350,000); AID 651640; in the data active = CPE inhibition above about 20%, passing the limit was not always enough; inconclusive = no clear call, values can overlap the other calls; tested in BHK-21 cells
dFosB act-1: activators of mouse delta FosB homodimer. P13346. purified delta FosB, TAMRA-CDK5 oligo fluorescence polarization; percent of positive-control signal above neutral wells. activation, % at 25 µM. actives 0.99% (n = 340,000). AID 493131;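 active = mean activation above about 17%, with every replicate also reaching it, limit read from the data, passing the limit was not always enough; inconclusive = only one of the two conditions met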
Target sequence (P13346 whole entry, looked up): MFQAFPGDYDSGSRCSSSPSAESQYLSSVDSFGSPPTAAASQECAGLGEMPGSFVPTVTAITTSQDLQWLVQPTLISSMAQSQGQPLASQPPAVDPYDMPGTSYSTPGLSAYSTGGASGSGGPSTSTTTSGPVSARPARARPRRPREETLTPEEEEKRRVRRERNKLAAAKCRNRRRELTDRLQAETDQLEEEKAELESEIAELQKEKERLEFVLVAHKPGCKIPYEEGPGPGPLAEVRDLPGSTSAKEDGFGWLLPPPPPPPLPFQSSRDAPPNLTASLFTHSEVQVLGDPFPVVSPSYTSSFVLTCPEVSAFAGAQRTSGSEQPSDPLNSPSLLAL
RAD52 inh: RAD52 (human) annealing inhibition. P43351. recombinant RAD52 DNA annealing, FRET fluorescence. inhibition, % at 18.7 µM. actives 0.46% (n = 360,000). AID 651710;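 active = every replicate showing at least 50% inhibition; inconclusive = mean inhibition at least 50% but not in every replicate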
Target sequence (P43351 whole entry, looked up): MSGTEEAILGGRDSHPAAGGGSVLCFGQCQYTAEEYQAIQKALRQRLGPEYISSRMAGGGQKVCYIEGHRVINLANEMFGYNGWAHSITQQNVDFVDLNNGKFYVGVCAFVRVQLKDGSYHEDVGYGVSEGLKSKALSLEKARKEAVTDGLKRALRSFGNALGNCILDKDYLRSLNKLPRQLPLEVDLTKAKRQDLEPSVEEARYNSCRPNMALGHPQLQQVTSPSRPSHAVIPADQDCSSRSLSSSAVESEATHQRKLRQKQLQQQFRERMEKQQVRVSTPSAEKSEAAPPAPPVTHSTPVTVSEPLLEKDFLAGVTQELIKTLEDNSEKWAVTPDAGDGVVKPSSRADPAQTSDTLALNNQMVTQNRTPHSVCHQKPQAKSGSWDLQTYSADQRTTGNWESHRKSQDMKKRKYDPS
MLL AF4-AF9 inh: inhibitors of human MLL-AF4/AF9 interaction. AlphaScreen, biotin-AF4 peptide binding to FLAG-AF9. inhibition, % at 10 µM. actives 0.47% (n = 350,000);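 active = every replicate reaching a set inhibition limit, whatever the replicate mean, cut at about 25% in these data; inconclusive = mean inhibition reaches that limit but some replicates miss it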
RAD54 inh: blocks human RAD54 Holliday junction branch migration. Q92698. FAM/BHQ fluorescence. inhibition, % at 10.4 µM. actives 0.14% (n = 360,000). AID 602329;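 active = mean normalized replicate activity at least 40 and at least half of replicates scoring 40 or more; inconclusive = only one of the two criteria met; inactive = mean below 40 and under half of replicates reaching 40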;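 also: inhibitors cause a drop in the FAM fluorescence signal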
dFosB act-2: enhances mouse delta FosB homodimer binding to DNA. activation, % at 24.9 µM. shares compounds with dFosB act-1. AID 588690. purified delta FosB, TAMRA-CDK5 oligo fluorescence polarization; normalised: neutral wells 0, positive control 100. 2,400 tested, under 10 active;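 active = highest replicate activation at or above 34% and every replicate reaching that threshold; inconclusive = meets only one of the two criteria; inactive = meets neither criterion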;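 also: higher polarization means more probe DNA bound by delta FosB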
Rad54 DNA ctr: binds DNA, flagging false Rad54 inhibitor hits | shares compounds with RAD54 inh | actives 8% (n = 460) | AC50, µM (highest dose often 35 µM) | Acridine orange-DNA displacement, fluorescence polarization, 20 min | AID 651673;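 active = signal drop giving an AC50 within twice the top valid tested concentration of each sample, actives reach about 35 µM in these data; inactive = activity opposite to expected, plus the rest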;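 also: polarization loss reports compound binding to salmon sperm DNA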
AlphaScreen intf: counter-screen: AlphaScreen signal interference; shares compounds with MLL AF4-AF9 inh; signal luminescence; AC50, µM (doses to about 12 µM); actives 45% (n = 530); cut-off not given, nearly all actives have AC50 up to about 14 µM
DNA binder FP: binds DNA, flagging false RAD52 inhibitor hits | AC50, µM | actives 8% (n = 1,000) | Salmon sperm DNA/acridine orange FP displacement, DNA binding | shares compounds with RAD52 inh;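 active = fitted half-maximal concentration for signal loss at or below twice the highest dose tested, in every separate run, actives reach about 64 µM in these data; inconclusive = runs disagree, or flat partial signal loss, or poor fit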
Of the large screens only hits and unclear results are named; the others gave an inactive call (follow-up assays come after a bar, where shown); ! = repeats disagree.

Cc1cc(N2CCN(C)CC2)nc2ccccc12	none
COc1ccc(OC(=O)N(C)C[C@H]2OCc3ccccc3-c3c(n(C)c4ccccc34)C(=O)N([C@@H](C)CO)C[C@H]2C)cc1	none (no result: dFosB act-1, RAD54 inh)
O=C1CN=C(c2ccccc2)c2oc3ccc(Br)cc3c2N1	dFosB act-1 30 (no result: INS-1E GSIS act, DENV2 CPE, RAD52 inh, MLL AF4-AF9 inh, RAD54 inh) | dFosB act-2 inactive
COc1cc2c(c(OC)c1OC)-c1ccc(O)c(=O)cc1[C@@H](N)CC2	DENV2 CPE 86, MLL AF4-AF9 inh 48 (no result: INS-1E GSIS act) | AlphaScreen intf 7.6µM
CSc1ncc(Br)c(N2CC2)n1	INS-1E GSIS act 42
COC(=O)[C@@H]1[C@@H](CO)[C@@H]2Cn3c(ccc(C4=CCCCC4)c3=O)[C@H]1N2CC1CCCC1	none (no result: dFosB act-1)
O=C(c1ccc(CNS(=O)(=O)c2ccccc2)cc1)N1CCC2(CC1)OCCO2	none (no result: INS-1E GSIS act, DENV2 CPE, RAD52 inh, MLL AF4-AF9 inh)
COc1ccc(OCC(=O)N2CCN(Cc3ccc4c(c3)OCO4)CC2)cc1	none
CCN1CCN(c2ccc(N)c(C)c2)CC1	RAD52 inh 92, MLL AF4-AF9 inh 37, RAD54 inh 77 | Rad54 DNA ctr inactive | DNA binder FP inactive
O=C(Cc1ccccc1)N1CCCCN2[C@H](C1)[C@@H](c1ccc(C#Cc3ccccc3)cc1)[C@@H]2CO	none (no result: dFosB act-1)
O=c1c2ccccc2nc(-c2cccs2)n1-c1ccccc1	none (no result: INS-1E GSIS act, DENV2 CPE, RAD52 inh, MLL AF4-AF9 inh)
CC1(C)CC(Nc2ccc(Nc3ccccc3)cc2)CC(C)(C)N1	RAD52 inh 100, MLL AF4-AF9 inh 76 (no result: RAD54 inh) | AlphaScreen intf 13µM | DNA binder FP inactive
CC[n+]1c(/C=C/C=C/c2ccc(N(C)C)cc2)sc2ccccc21	dFosB act-1 155, MLL AF4-AF9 inh 86 | AlphaScreen intf 1µM
CC(=O)C1C(N2CC2)CC2C3CC=C4CC(O)CCC4(C)C3CCC21C (stereo unspecified)	dFosB act-1 36 | dFosB act-2 inactive
CN(C)c1ccc([P+](=O)c2ccc(N(C)C)cc2)cc1	none (no result: RAD54 inh)
CC(C)CC#Cc1ccc([C@@H]2[C@H](CO)N3CCCCN(C(=O)Cc4ccccn4)C[C@@H]23)cc1	none (no result: dFosB act-1)
NC(N)=N/N=C/c1cn(-c2ccccc2)nc1-c1cccs1	RAD52 inh 88, MLL AF4-AF9 inh 31 (no result: INS-1E GSIS act, RAD54 inh) | AlphaScreen intf inactive | DNA binder FP inactive
COc1ccc(-c2ccc([C@@H]3[C@H]4CN(C(=O)Cc5ccccc5)CCCCN4[C@H]3CO)cc2)cc1	none (no result: dFosB act-1)
N#Cc1ccc(-c2ccc([C@H]3[C@H](CO)N4CCCCN(C(=O)Cc5ccccc5)C[C@@H]34)cc2)cc1	none (no result: dFosB act-1)
O=C(Cc1ccccc1)N1CC2(C1)[C@@H](c1ccccc1)[C@@H](CO)N2Cc1cccc(F)c1	none (no result: dFosB act-1, RAD54 inh)
CN(C)CCN(C(=O)COc1ccc(Cl)cc1)c1nc2cc3c(cc2s1)OCO3	dFosB act-1 24 | dFosB act-2 inactive
CN1C2CCC1CC(OC(=O)CCN1CCCC1)C2 (stereo unspecified)	none (no result: DENV2 CPE, RAD52 inh)
Cc1cccc(S(=O)(=O)N2[C@@H]3Cn4c(ccc(-c5cccc(F)c5)c4=O)[C@H]2[C@@H](C(=O)O)[C@@H]3CO)c1	none (no result: DENV2 CPE, dFosB act-1, RAD52 inh, MLL AF4-AF9 inh, RAD54 inh)
CN(C)c1cc[n+](CC(O)C[n+]2ccc(N(C)C)cc2)cc1	DENV2 CPE 25
COc1ccc(C#Cc2ccc([C@H]3[C@H]4CN(C(=O)Cc5cccnc5)CCCCN4[C@H]3CO)cc2)cc1	none (no result: dFosB act-1)
COc1ccc2c(c1)[nH]c1c(C)nccc12	RAD54 inh 71 (no result: INS-1E GSIS act) | Rad54 DNA ctr inactive
Cc1sc2ncnc(N3CCC(C(=O)Nc4ccc(C#N)c(Cl)c4)CC3)c2c1C	dFosB act-1 32 | dFosB act-2 inactive
C[C@H]1CN([C@@H](C)CO)C(=O)c2c(c3ccccc3n2C)-c2ccccc2CO[C@@H]1CN(C)C(=O)Oc1ccccc1	none (no result: dFosB act-1, RAD54 inh)
CN(C)c1ccc(Cc2ccc(N(C)C)cc2)cc1	MLL AF4-AF9 inh 46 (no result: INS-1E GSIS act) | AlphaScreen intf 9.3µM
O=C(Cc1cccnc1)N1CCCCN2[C@@H](CO)[C@@H](c3ccc(/C=C/c4ccccc4)cc3)[C@@H]2C1	none (no result: dFosB act-1)
O=C(CCN1CC1)OCCOC(=O)CCN1CC1	MLL AF4-AF9 inh inconclusive (no result: INS-1E GSIS act) | AlphaScreen intf inactive
CCN(CC)c1ccc(C(=C2C=CC(=[N+](CC)CC)C=C2)c2ccccc2)cc1	MLL AF4-AF9 inh 76 (no result: RAD54 inh) | AlphaScreen intf 1.1µM
O=C(c1ccc(CNS(=O)(=O)c2ccc(Br)cc2)cc1)N1CCC2(CC1)OCCO2	DENV2 CPE 37
COc1ccc(NC(=S)N2Cc3ccccc3-n3nncc3C2)c(OC)c1	DENV2 CPE 25 (no result: dFosB act-1)
CCN(CC)c1ccc(/C=C/[N+](=O)[O-])cc1	none
COc1ccc(-c2ccc([C@H]3[C@H]4CN(C(=O)Cc5ccccc5)CCCCN4[C@H]3CO)cc2)cc1	none (no result: dFosB act-1)
Cc1ccccc1-c1ccc([C@H]2[C@@H](CO)N3CCCCN(C(=O)Cc4ccccn4)C[C@H]23)cc1	none (no result: dFosB act-1)
O=c1[nH]c(=S)[nH]c(O)c1N=Nc1ccc(SC(F)F)cc1	none
O=C1CN=C(c2ccc(Br)cc2)c2oc3ccccc3c2N1	none (no result: INS-1E GSIS act, DENV2 CPE, RAD52 inh, MLL AF4-AF9 inh)
CN1CCC(N(C)c2nc(-c3ccccc3)nc3ccccc23)CC1	RAD54 inh 67 (no result: DENV2 CPE) | Rad54 DNA ctr inactive
CN(C)c1ccc(/C=C/c2cc[n+](C)c3ccccc23)cc1	dFosB act-1 93, RAD52 inh 64!, MLL AF4-AF9 inh 41 (no result: RAD54 inh) | AlphaScreen intf 2.9µM | DNA binder FP 8.3µM
O=c1[nH]c(=S)[nH]c(O)c1N=Nc1ccc(S(=O)(=O)N2CCc3ccccc32)cc1	dFosB act-1 29 (no result: RAD54 inh) | dFosB act-2 inactive
CCOc1ccc(C2C(C#N)=C(N)Oc3c2c(=O)oc2ccccc32)cc1 (stereo unspecified)	dFosB act-1 21 (no result: DENV2 CPE, RAD52 inh) | dFosB act-2 inactive
O=C(Cc1ccccn1)N1CCCCN2[C@@H](CO)[C@@H](c3ccc(-c4ccc(F)cc4)cc3)[C@@H]2C1	none (no result: dFosB act-1)
COC(=O)[C@H]1[C@H](CO)[C@H]2Cn3c(cccc3=O)[C@@H]1N2C(=O)C1CC1	none (no result: dFosB act-1)
C[C@]12CCC3C(CCC4=C/C(=N/OCC(=O)NC(CCC(=O)O)C(=O)O)CC[C@@]43C)C1CCC2O (stereo partly specified)	INS-1E GSIS act 44
O=C(NC[C@H]1CC[C@H]2[C@H](CN2Cc2cccnc2)O1)C1CC1	none (no result: INS-1E GSIS act, dFosB act-1, RAD54 inh)
